An excerpt weighted towards active compounds, which were near 19% of everything screened.
TDP1 cell CPT = growth inhibition of DT40 Tdp1-/-;hTDP1 cells with camptothecin (screen for TDP1 inhibitors); chicken DT40 Tdp1-/-;hTDP1 cells + 20 nM CPT, ATP luminescence, 48 h; AID 686979; 12% of 420,000 active; Potency, µM (doses to about 46.2 µM), usual class: inhibitors; also: nearly all actives have a fitted effect of over 55% in size
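Cell growth measured by CellTiter-Glo luminescence after a minimum 48 h, 37 C compound exposure with 20 nM CPT in Tdp1-knockout DT40 cells stably expressing hTDP1, seeded 400/well; qHTS titration format.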
IL-1B inflam inh = inhibitors of inflammasome signaling (IL-1 beta secretion); THP-1 LPS/ATP IL-1B secretion, AlphaLISA, 16 h; stronger effect = lower value; AID 743279; activity change, % at 57.5 µM; 4.7% of 360,000 active; in the data active = activity change below about -50%; inconclusive = mostly about -30% to -49%
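Secreted IL-1B measured by AlphaLISA bead assay after 16 h compound exposure of THP-1 cells; compounds (final up to 57.5 uM) added 1 h before LPS (250 ng/mL) and ATP (1.25 mM) stimulation; lower signal means less secretion.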
TDP1 cell noCPT = qHTS for Inhibitors of human tyrosyl-DNA phosphodiesterase 1 (TDP1): qHTS in cells in absence of CPT; DT40 Tdp1-/- hTDP1 cells, no CPT, ATP luminescence, 48 h; Potency, µM (series often up to 46.2 µM), hits mostly inhibitors; 15% of 420,000 active; also: nearly all actives have a fitted effect of over 55% in size
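Seeded 400 DT40-hTDP1 cells/well (vehicle DMSO, no 20 nM CPT); pinned compounds; ≥48 hr at 37 °C; CellTiter-Glo luminescence as viability measure.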
HT1080NT lethal = kills 2HG-producing HT-1080-NT fibrosarcoma cells; HT-1080-NT fibrosarcoma viability, CellTiter-Glo ATP luminescence, 48 h; Potency, µM (titrated, usually from 46.1 µM), usual class: cytotoxic; 1.6% of 360,000 active; AID 686970;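 also: NT is the 2HG producing partner of a matched IDH1 knockdown line; nearly all actives have a fitted effect of over 55% in size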
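Fibrosarcoma NT cells, 750 per well in 5% FBS RPMI, were exposed to compound for 48 hours. Viability: CellTiter-Glo luminescence.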
HT1080 IDH1KD tx = kills HT-1080 cells with IDH1 knockdown; HT-1080 IDH1 knockdown viability, ATP luminescence, 48 h; Potency, µM (series often up to 46.1 µM), hits mostly cytotoxic; 2% of 360,000 active; AID 686971
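Viability of IDH1-knockdown HT-1080 fibrosarcoma cells was assessed by CellTiter-Glo after 48 h at 37 °C with titrated compound; concentration-effect curves were classified by fit quality and response size.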
ELG1 DNA repair = ELG1-dependent DNA repair inhibition; HEK293T ELG1-luciferase reporter, luminescence, 16 h; DNA damage induced by 5-fluorouridine; Potency, µM (doses to about 46.1 µM), most hits filed as inhibitors; 2.3% of 330,000 active; also: nearly all actives have a fitted effect of over 55% in size
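Luminescence from the luciferase reporter, measured 30 min after ONE-Glo reagent at room temperature, was the read-out. Beforehand, 2,000 cells per well were exposed for 16 hr at 37 °C to 5-fluorouridine together with compound or vehicle.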
Large screens that a line does not name were inactive. Unless noted, calls follow the shape of the dose curve; as a rule, active = well fitted curve in the direction sought with a large enough effect; inconclusive = small, poorly fitted or top-dose-only effect, or another doubt; inactive = no such curve, though single readings can be large; an effect the other way counts as inactive or inconclusive.

Cc1ccc(-n2ncc3c2CC(C)(C)CC3NC(=O)CCc2ccncc2)cc1 (stereo unspecified)	TDP1 cell CPT inconclusive, TDP1 cell noCPT inconclusive, ELG1 DNA repair inconclusive
CCn1ncc(/C=N\NC(=O)c2csc3ccccc23)c1C	TDP1 cell CPT 2.59µM, TDP1 cell noCPT 4.61µM, HT1080NT lethal inconclusive, HT1080 IDH1KD tx 5.17µM, ELG1 DNA repair inconclusive
O=C(NC1CCCCC1)c1sc(=S)n2c1[nH]c(=O)c1ccccc12	TDP1 cell CPT 16.4µM, TDP1 cell noCPT 23.1µM, HT1080NT lethal inconclusive, HT1080 IDH1KD tx inconclusive
COCCn1c(=O)c(-c2ccccc2)nc2cnc(Nc3cccc(OC)c3)nc21	none (no result: IL-1B inflam inh, HT1080NT lethal, HT1080 IDH1KD tx, ELG1 DNA repair)
COc1ccc(-n2cc(-c3ccccc3)[nH]c2=S)cc1	TDP1 cell CPT 13µM, TDP1 cell noCPT 16.4µM, ELG1 DNA repair inconclusive
CSc1cccc(NC(=S)N(Cc2ccc(C)cc2)Cc2ccccn2)c1	ELG1 DNA repair inconclusive
COc1ccccc1-n1cc(-c2ccccc2)[nH]c1=S	TDP1 cell noCPT inconclusive
c1cnc2cc3c(cc2n1)[C@@H]1CNC[C@H]3C1	none (no result: IL-1B inflam inh, HT1080NT lethal, HT1080 IDH1KD tx, ELG1 DNA repair)
CCn1c(=O)c(CCC(=O)N2CCOCC2)c(C)c2c(C)nn(-c3ccccc3)c21	TDP1 cell CPT inconclusive, IL-1B inflam inh inconclusive, TDP1 cell noCPT 21µM
Cc1ncc(CO)c2c1Oc1nc(-c3ccccc3)nc(SCC(=O)Nc3cccc(C(F)(F)F)c3)c1C2	TDP1 cell CPT 6.51µM, TDP1 cell noCPT 4.61µM (no result: IL-1B inflam inh, HT1080NT lethal, HT1080 IDH1KD tx, ELG1 DNA repair)
COc1ccc(NC(=O)C2CCCN2S(=O)(=O)c2ccc3c(c2)CC(C)N3C(C)=O)cc1OC (stereo unspecified)	TDP1 cell CPT inconclusive
Cc1ccc(OCC(=O)Nc2ccccc2C(=O)N2CCCC2)cc1	TDP1 cell CPT inconclusive, TDP1 cell noCPT 16.4µM
CCC(=O)NNC(=S)NC(=O)c1ccc(C)cc1	TDP1 cell CPT inconclusive, IL-1B inflam inh -61, TDP1 cell noCPT 10µM
CC(=O)Nc1ccc(NC(=O)CSc2nnc(C)c(=O)[nH]2)cc1	none
CC(C)(C)OC(=O)NN1CC(=O)N2[C@@H](Cc3c([nH]c4ccccc34)C2(C)C)C1=O	none
CC(=O)Oc1ccc(N2C(=O)C3C(C2=O)C(C(=O)c2ccc(Cl)cc2)N2CCCC32)cc1 (stereo unspecified)	TDP1 cell CPT inconclusive, IL-1B inflam inh -101.1, TDP1 cell noCPT 18.4µM, HT1080NT lethal inconclusive, HT1080 IDH1KD tx 23.1µM, ELG1 DNA repair inconclusive
CC(=O)c1ccc(N2CCN(C(=O)CCS(=O)(=O)c3ccc4c(c3)NC(=O)CS4)CC2)cc1	TDP1 cell CPT 18µM, TDP1 cell noCPT inconclusive
Cc1c(OCC(=O)N[C@H](C(=O)O)c2ccccc2)ccc2c3c(c(=O)oc12)CCCC3	none
N#CC1=C(N)SC(N)=C(C#N)C1c1ccc([N+](=O)[O-])cc1	TDP1 cell CPT 15µM, TDP1 cell noCPT inconclusive, HT1080 IDH1KD tx inconclusive
Cn1nnnc1SCc1ccccc1F	none
O=Cc1cc([N+](=O)[O-])ccc1N1CCN(Cc2ccc3c(c2)OCO3)CC1	IL-1B inflam inh -63.8, TDP1 cell noCPT inconclusive
COc1ccc(NC(=O)c2c(NCc3sccc3C)sc3c2CCCC3)c(OC)c1	TDP1 cell CPT 21µM, TDP1 cell noCPT 13µM (no result: IL-1B inflam inh, HT1080NT lethal, HT1080 IDH1KD tx, ELG1 DNA repair)
CCCCC[C@@H]1C=C(C(=O)O)[C@H](c2ccc(OC)c(OC)c2)N1S(=O)(=O)c1ccc(C)cc1	none
COc1ccc(/C=C2\SC(=S)N(CCC(=O)Nc3ccccc3C(=O)O)C2=O)cc1	none
COc1ccc(N2CCN(C(=O)c3cc([N+](=O)[O-])ccc3N3CCN(CCO)CC3)CC2)cc1	none
O=C(Nc1ccc2c(c1)OCO2)c1cc2ncc(Br)cn2n1	TDP1 cell CPT inconclusive, TDP1 cell noCPT 21µM
COCCNc1nc(NCc2cc(-c3ccc(OC)cc3)no2)c2sccc2n1	TDP1 cell CPT inconclusive, IL-1B inflam inh inconclusive, TDP1 cell noCPT 18µM, HT1080NT lethal inconclusive, HT1080 IDH1KD tx 13µM (no result: ELG1 DNA repair)
CC1(C(=O)Nc2cccc(-n3cnnn3)c2)Cc2ccccc2C(=O)O1 (stereo unspecified)	ELG1 DNA repair inconclusive
CCN(CC)S(=O)(=O)c1cccc(NC(=O)C2SC(=Nc3ccc(C)cc3C)C(C(=O)NCC3CCCO3)=C2N)c1 (stereo unspecified)	TDP1 cell CPT inconclusive, TDP1 cell noCPT 23µM, ELG1 DNA repair inconclusive
COc1ccc2nc(-c3ccccc3)[nH]c(=O)c2c1	none (no result: ELG1 DNA repair)
COc1cccc(C(=O)NCC(=O)N2CCN(c3ccc(C(F)(F)F)cn3)CC2)c1	TDP1 cell CPT 7.3µM, TDP1 cell noCPT 4.1µM
Cc1cc(C)c(S(=O)(=O)c2c(C)cccc2C)c(OCC(C)C)n1	TDP1 cell CPT 23.1µM, TDP1 cell noCPT 13µM
COc1cc(/C=N/NC(=O)c2nc(C)cc(C)n2)ccc1O	ELG1 DNA repair inconclusive
O=[N+]([O-])c1cccc2ccc(/C=C/c3cccc(Br)c3)nc12	TDP1 cell noCPT inconclusive
Cc1cc(Cn2nc(-c3ccccc3)cc2C(=O)NCC2CC2)on1	none
COc1cccc(-c2ccc(C#N)c(SCC(=O)NCc3ccco3)n2)c1	none
O=C(c1ccccc1)N1CCN(C(=O)c2ccc([N+](=O)[O-])cc2)CC1	none
CN1C(=O)c2cccc3c(S(=O)(=O)N4CCCC4C(=O)O)ccc1c23 (stereo unspecified)	none
O=C1C(O)=CC(=C(c2ccccc2)c2ccccc2)c2ccccc21	TDP1 cell CPT inconclusive, IL-1B inflam inh -91.8, TDP1 cell noCPT inconclusive, HT1080 IDH1KD tx inconclusive (no result: ELG1 DNA repair)
C[N+]1(CC(=O)c2ccc(I)cc2)CCCc2ccccc21 (stereo unspecified)	TDP1 cell CPT 7.94µM, TDP1 cell noCPT 7.08µM (no result: IL-1B inflam inh, HT1080NT lethal, HT1080 IDH1KD tx, ELG1 DNA repair)

Screening results as filed in PubChem.
